Experimental data as given in the supplement of paper PMC10849652.
The full data set covers some 7,900 targets. This sample favours those with a hit. About 0.6% of all pairs of compound and target were hits. A number with no mark means an inactive call.

Columns and labels:
Assay in all cases: log2 fold change, soluble protein after heating vs DMSO (PISA); higher = thermal stabilisation; K562 cells, 10 uM, 30 min; active = over 0.2 and 3.5 SD of the protein, either way, in both replicates (recomputed)
[1] = compound: COC1=CC=C(C=C1)CN2C=CC3=C2C=C(C=C3)C(=O)NO
Method in brief: (§1)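 K562 cells (2×10^6 cells/mL) were treated with 10 μM compound for 30 min, and aliquots were heated for 3 min over 48°C-58°C. Pooled aliquots were extracted in PBS with 0.5% NP-40 at 4°C, and the supernatant after 21,000xg for 90 min was measured by TMTpro 16plex LC-MS/MS with channel sums equalised. Reported thermal stability, relative to control samples and from duplicates, is a log2 fold change.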

filanesib = compound: CON(C)C(=O)N1N=C(c2cc(F)ccc2F)S[C@@]1(CCCN)c1ccccc1 [filanesib]
Method in brief: as §1

zotarolimus = compound: CO[C@H]1C[C@@H]2CC[C@@H](C)[C@@](O)(O2)C(=O)C(=O)N2CCCC[C@H]2C(=O)O[C@H]([C@H](C)C[C@@H]2CC[C@H](n3cnnn3)[C@H](OC)C2)CC(=O)[C@H](C)/C=C(\C)[C@@H](O)[C@@H](OC)C(=O)[C@H](C)C[C@H](C)/C=C/C=C/C=C/1C [zotarolimus]
Method in brief: as §1

idasanutlin = compound: COc1cc(C(=O)O)ccc1NC(=O)[C@@H]1N[C@@H](CC(C)(C)C)[C@](C#N)(c2ccc(Cl)cc2F)[C@H]1c1cccc(Cl)c1F [idasanutlin]
Method in brief: as §1

alisertib = compound: COc1cc(Nc2ncc3c(n2)-c2ccc(Cl)cc2C(c2c(F)cccc2OC)=NC3)ccc1C(=O)O [alisertib]
Method in brief: as §1

[2] = compound: COc1cc2nc(-c3cc(F)ccc3O)nc(N[C@@H]3CNC[C@H]3C(C)(C)O)c2cc1OC
Method in brief: as §1

gefitinib = compound: COc1cc2ncnc(Nc3ccc(F)c(Cl)c3)c2cc1OCCCN1CCOCC1 [gefitinib]
Method in brief: as §1

[3] = compound: COc1cccc2cc(-c3nc([C@H]4CC[C@H](C(=O)O)CC4)n4ncnc(N)c34)[nH]c12
Method in brief: as §1

lapatinib = compound: CS(=O)(=O)CCNCc1ccc(-c2ccc3ncnc(Nc4ccc(OCc5cccc(F)c5)c(Cl)c4)c3c2)o1 [lapatinib]
Method in brief: as §1

pictilisib = compound: CS(=O)(=O)N1CCN(Cc2cc3nc(-c4cccc5[nH]ncc45)nc(N4CCOCC4)c3s2)CC1 [pictilisib]
Method in brief: as §1

[4] = compound: CS(=O)(=O)c1ccc(-c2cnc(N)c(C(=O)Nc3ccccc3)n2)cc1
Method in brief: as §1

crizotinib = compound: C[C@@H](Oc1cc(-c2cnn(C3CCNCC3)c2)cnc1N)c1c(Cl)ccc(F)c1Cl [crizotinib]
Method in brief: as §1

[5] = compound: C[C@@H]1COCCN1C2=NC(=NC(=C2)C3(CC3)S(=O)(=O)C)C4=C5C=CNC5=CC=C4
Method in brief: as §1

[6] = compound: C[C@H](C1=CC=C(C=C1)C(=O)NC2=C3C=CNC3=NC=C2)N
Method in brief: as §1

duvelisib = compound: C[C@H](Nc1ncnc2nc[nH]c12)c1cc2cccc(Cl)c2c(=O)n1-c1ccccc1 [duvelisib]
Method in brief: as §1

gandotinib = compound: Cc1cc(Nc2cc(CN3CCOCC3)c3nc(C)c(Cc4ccc(Cl)cc4F)n3n2)n[nH]1 [gandotinib]
Method in brief: as §1

tozasertib = compound: Cc1cc(Nc2cc(N3CCN(C)CC3)nc(Sc3ccc(NC(=O)C4CC4)cc3)n2)n[nH]1 [tozasertib]
Method in brief: as §1

[7] = compound: Cc1cc(SCc2sc(-c3ccc(C(F)(F)F)cc3)nc2C)ccc1OCC(=O)O
Method in brief: as §1

doramapimod = compound: Cc1ccc(-n2nc(C(C)(C)C)cc2NC(=O)Nc2ccc(OCCN3CCOCC3)c3ccccc23)cc1 [doramapimod]
Method in brief: as §1

ispinesib = compound: Cc1ccc(C(=O)N(CCCN)[C@@H](c2nc3cc(Cl)ccc3c(=O)n2Cc2ccccc2)C(C)C)cc1 [ispinesib]
Method in brief: as §1

UniProt P49116, sequence (P49116 whole entry, looked up): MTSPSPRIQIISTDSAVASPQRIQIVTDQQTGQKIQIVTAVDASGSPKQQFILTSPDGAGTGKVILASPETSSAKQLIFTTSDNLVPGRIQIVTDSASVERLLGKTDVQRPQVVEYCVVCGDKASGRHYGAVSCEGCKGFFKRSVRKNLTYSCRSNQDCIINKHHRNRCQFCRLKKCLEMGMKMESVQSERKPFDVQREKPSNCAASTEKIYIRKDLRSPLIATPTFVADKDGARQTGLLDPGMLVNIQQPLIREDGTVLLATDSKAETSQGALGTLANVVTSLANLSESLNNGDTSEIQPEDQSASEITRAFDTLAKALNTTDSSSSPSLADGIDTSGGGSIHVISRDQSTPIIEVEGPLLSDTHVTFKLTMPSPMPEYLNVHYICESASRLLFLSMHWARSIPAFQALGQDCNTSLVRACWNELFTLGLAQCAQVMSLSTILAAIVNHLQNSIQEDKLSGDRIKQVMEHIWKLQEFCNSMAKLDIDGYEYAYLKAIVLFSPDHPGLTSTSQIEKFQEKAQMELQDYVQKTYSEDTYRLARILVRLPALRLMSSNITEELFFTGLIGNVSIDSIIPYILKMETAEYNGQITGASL
UniProt P35749, sequence (P35749 whole entry, looked up): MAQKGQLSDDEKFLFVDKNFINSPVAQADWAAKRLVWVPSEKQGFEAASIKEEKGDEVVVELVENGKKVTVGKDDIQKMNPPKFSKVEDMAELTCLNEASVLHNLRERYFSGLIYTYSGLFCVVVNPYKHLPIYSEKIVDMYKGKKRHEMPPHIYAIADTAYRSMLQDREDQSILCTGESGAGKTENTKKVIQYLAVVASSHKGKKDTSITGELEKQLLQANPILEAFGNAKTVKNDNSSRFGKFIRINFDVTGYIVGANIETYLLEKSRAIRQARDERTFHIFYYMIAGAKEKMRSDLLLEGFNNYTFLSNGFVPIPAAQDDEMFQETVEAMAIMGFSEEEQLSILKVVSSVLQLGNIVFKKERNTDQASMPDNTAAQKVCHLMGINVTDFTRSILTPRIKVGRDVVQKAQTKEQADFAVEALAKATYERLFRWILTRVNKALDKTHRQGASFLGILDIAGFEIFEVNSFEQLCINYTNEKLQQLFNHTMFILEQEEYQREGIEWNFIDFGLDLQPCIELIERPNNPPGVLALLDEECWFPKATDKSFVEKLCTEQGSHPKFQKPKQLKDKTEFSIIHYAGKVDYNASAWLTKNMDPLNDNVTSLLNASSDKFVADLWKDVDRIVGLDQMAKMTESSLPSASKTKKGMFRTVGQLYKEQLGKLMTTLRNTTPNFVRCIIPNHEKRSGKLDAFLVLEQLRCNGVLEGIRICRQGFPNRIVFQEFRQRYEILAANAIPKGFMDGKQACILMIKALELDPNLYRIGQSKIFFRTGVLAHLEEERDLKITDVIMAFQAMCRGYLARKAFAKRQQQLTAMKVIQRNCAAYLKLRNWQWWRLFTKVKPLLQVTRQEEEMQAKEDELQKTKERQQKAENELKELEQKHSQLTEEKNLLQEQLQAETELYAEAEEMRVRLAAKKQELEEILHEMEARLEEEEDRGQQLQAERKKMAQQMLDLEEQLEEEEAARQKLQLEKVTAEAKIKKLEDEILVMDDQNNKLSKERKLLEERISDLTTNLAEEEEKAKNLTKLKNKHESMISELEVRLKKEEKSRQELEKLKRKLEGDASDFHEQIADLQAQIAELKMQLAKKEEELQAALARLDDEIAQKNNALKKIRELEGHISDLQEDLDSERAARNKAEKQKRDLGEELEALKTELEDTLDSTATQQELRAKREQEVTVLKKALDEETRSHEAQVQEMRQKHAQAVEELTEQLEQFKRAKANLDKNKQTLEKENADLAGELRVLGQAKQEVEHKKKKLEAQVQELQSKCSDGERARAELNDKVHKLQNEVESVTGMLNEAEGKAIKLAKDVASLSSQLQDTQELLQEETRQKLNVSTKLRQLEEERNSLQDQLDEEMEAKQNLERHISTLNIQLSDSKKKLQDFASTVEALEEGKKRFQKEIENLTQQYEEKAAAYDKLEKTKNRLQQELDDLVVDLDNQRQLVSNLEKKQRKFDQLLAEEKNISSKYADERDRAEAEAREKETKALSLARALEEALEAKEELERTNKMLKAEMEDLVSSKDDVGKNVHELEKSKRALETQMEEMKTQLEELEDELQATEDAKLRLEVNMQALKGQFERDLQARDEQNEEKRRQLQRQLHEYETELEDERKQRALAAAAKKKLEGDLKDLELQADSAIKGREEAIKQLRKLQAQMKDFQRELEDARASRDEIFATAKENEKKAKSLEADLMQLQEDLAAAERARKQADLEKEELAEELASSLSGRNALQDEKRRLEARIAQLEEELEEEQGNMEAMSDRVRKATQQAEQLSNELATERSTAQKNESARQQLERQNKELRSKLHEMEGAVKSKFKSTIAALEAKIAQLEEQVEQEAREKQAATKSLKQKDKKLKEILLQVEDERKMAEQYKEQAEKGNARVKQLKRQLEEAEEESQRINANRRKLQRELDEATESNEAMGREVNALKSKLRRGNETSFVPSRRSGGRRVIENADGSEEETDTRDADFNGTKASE
UniProt Q15021, sequence (Q15021 whole entry, looked up): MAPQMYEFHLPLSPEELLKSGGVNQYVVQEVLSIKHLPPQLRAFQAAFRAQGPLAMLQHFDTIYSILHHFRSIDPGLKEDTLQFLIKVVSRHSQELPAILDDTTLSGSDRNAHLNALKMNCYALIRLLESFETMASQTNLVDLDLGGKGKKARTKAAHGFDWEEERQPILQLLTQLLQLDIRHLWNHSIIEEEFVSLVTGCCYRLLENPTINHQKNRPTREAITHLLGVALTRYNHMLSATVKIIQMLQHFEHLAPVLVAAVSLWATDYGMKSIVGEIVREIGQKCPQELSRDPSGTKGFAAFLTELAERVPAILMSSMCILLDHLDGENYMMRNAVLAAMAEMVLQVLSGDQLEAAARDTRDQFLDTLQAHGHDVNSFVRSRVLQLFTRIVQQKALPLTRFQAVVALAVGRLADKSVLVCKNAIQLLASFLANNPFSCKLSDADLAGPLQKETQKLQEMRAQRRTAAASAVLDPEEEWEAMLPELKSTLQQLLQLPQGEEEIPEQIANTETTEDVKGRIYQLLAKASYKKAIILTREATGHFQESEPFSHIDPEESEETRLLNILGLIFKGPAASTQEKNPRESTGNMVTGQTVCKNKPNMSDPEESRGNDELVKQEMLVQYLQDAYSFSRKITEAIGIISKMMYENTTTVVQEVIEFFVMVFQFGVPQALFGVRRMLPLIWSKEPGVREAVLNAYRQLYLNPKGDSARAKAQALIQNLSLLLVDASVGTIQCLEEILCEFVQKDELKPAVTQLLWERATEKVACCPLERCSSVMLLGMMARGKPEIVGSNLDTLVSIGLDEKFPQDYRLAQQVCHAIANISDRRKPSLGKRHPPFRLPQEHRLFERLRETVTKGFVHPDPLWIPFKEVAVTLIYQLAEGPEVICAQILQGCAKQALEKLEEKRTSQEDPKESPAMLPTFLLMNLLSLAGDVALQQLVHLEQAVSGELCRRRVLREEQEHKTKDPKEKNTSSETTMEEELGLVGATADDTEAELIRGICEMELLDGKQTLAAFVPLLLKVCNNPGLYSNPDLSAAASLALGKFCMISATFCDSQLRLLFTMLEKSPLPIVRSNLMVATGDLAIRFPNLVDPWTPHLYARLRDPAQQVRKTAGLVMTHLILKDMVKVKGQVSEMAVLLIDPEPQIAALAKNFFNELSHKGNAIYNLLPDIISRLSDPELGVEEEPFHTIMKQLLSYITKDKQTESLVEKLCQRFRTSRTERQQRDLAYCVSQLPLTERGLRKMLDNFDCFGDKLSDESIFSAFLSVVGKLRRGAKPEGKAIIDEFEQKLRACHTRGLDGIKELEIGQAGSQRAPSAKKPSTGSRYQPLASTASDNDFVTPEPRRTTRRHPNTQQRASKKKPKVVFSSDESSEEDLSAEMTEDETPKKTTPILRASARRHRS
UniProt O60934, sequence (O60934 whole entry, looked up): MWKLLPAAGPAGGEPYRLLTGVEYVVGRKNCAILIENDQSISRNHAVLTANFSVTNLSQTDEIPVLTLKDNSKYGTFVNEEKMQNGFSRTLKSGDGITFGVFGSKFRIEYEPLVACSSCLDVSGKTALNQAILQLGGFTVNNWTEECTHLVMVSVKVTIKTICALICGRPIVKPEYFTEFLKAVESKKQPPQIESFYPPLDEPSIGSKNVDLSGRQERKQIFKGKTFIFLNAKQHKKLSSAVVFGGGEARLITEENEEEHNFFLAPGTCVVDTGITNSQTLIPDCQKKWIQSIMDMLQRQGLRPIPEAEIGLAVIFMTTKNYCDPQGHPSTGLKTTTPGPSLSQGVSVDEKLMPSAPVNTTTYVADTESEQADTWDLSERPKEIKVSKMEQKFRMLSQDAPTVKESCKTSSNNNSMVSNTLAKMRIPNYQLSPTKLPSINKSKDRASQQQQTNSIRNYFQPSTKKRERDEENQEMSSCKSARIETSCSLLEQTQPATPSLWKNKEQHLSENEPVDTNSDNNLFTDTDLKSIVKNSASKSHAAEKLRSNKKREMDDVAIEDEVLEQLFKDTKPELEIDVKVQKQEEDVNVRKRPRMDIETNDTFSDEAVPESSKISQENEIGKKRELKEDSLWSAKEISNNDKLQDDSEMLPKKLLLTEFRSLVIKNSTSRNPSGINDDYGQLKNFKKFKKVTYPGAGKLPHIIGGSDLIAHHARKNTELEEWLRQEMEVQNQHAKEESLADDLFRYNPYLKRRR
UniProt O95169, sequence (O95169 whole entry, looked up): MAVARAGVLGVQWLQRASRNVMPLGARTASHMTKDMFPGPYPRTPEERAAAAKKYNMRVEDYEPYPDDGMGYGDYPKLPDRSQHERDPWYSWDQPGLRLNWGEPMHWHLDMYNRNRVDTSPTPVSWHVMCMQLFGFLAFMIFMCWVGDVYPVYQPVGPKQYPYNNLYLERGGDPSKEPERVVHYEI

Row | Target | log2 fold change [1] | log2 fold change (filanesib) | log2 fold change (zotarolimus) | log2 fold change (idasanutlin) | log2 fold change (alisertib) | log2 fold change [2] | log2 fold change (gefitinib) | log2 fold change [3] | log2 fold change (lapatinib) | log2 fold change (pictilisib) | log2 fold change [4] | log2 fold change (crizotinib) | log2 fold change [5] | log2 fold change [6] | log2 fold change (duvelisib) | log2 fold change (gandotinib) | log2 fold change (tozasertib) | log2 fold change [7] | log2 fold change (doramapimod) | log2 fold change (ispinesib)
1 | NCAPD2 (UniProt Q15021) | 0.025 | -0.006 | 0.061 | -0.072 | -0.005 | 0.092 | 0.029 | -0.138 | -0.024 | 0.059 | 0.018 | -0.024 | 0.004 | 0.093 | 0.035 | -0.077 | 0.092 | 0.109 | -0.049 | -0.029
2 | NBN (UniProt O60934) | -0.039 | -0.007 | 0.039 | -0.053 | 0.057 | 0.028 | 0.03 | -0.019 | 0.008 | -0.035 | 0.02 | 0.009 | 0.038 | -0.063 | 0.105 | -0.069 | 0.028 | 0.116 | -0.004 | 0.008
3 | NDUFB8 (UniProt O95169) | -0.042 | 0.004 | -0.005 | 0.069 | -0.04 | -0.141 | -0.023 | 0.06 | -0.036 | -0.034 | 0.035 | 0.09 | -0.015 | -0.001 | 0.161 | 0.045 | 0.028 | 0.078 | -0.057 | 0.123
4 | MRPS22 (UniProt P82650) | 0.041 | 0.05 | 0.071 | -0.301 (active) | 0.015 | 0.019 | -0.017 | -0.019 | 0.038 | -0.03 | -0.014 | 0.037 | 0.086 | 0.055 | 0.043 | 0.008 | 0.004 | 0.081 | 0.002 | -0.258 (active)
5 | MOV10 (UniProt Q9HCE1) | -0.048 | 0.155 | -0.005 | 0.071 | -0.073 | -0.021 | 0.002 | -0.1 | 0.073 | -0.048 | -0.086 | 0.032 | -0.258 | 0.254 | -0.059 | 0.239 | 0.01 | -0.023 | 0.103 | -0.093
6 | NCAPH (UniProt Q15003) | -0.03 | 0.018 | 0.024 | -0.046 | 0.016 | 0.092 | 0 | -0.065 | -0.021 | 0.062 | 0.049 | 0.013 | -0.017 | 0.072 | 0.024 | -0.11 | 0.102 | 0.081 | 0.006 | -0.064
7 | MYH11 isoform 2 (UniProt P35749) | 0.027 | -0.002 | 0.022 | -0.045 | 0.033 | 0.067 | 0.025 | -0.033 | 0.018 | -0.035 | -0.026 | -0.025 | 0.01 | -0.078 | 0 | 0.014 | -0.032 | 0.009 | 0.057 | -0.012
8 | OXSR1 (UniProt O95747) | 0.014 | -0.009 | -0.007 | -0.068 | -0.073 | 0.018 | -0.007 | 0.034 | -0.033 | 0.028 | 0.031 | -0.127 | 0.021 | 0.011 | 0.037 | -0.096 | -0.013 | 0.095 | 0.011 | -0.055
9 | NR2C2 isoform 2 (UniProt P49116) | 0.026 | 0.019 | 0.055 | 0.041 | -0.173 | 0.028 | -0.052 | 0.084 | -0.004 | 0.019 | 0.016 | 0.063 | 0.054 | -0.076 | 0.066 | -0.047 | 0.081 | 0.022 | 0.011 | 0.009
